From the OligoGym collection come the findings set out here.

Some targets named below: FXN; FUT7; FZR1; GABBR1; GABRA1; GAB3; GALE; GCKR; GATA4; GDF3; GEMIN6.
Common to all, as to experiment: pooled miR-30 sensor sort-seq; sequence = guide strand
What all share (settings): shRNA
Further: reference of the scale not given here.

As for TTTAGTGAGCTCTGCGGCCAGC, the sensor-assay potency score (higher = more potent) with FXN was -1.33.

For the sequence TTGGCACTCAGGTGGCAGCGGG, the sensor-assay potency score (higher = more potent) in the assay with FUT7 was -1.03.

AAAGGAGACATCATAGTCCTCA showed a sensor-assay potency score (higher = more potent) in the assay with FXN of 0.0111.

Take TTGTTGATCACATAGGTTCCTA: the sensor-assay potency score (higher = more potent) in the assay with FXN was found to be 0.0276.

For the sequence TTTCTCCGTAATGTAGTCGCGG, the sensor-assay potency score (higher = more potent) with FUT7 is -0.338.

In turn, TAGCGGTCACAGATGGCACAGA came in with a sensor-assay potency score (higher = more potent) in the assay with FUT7 of -0.787.

On to TTGCTTGTTTGGCGTCTGCTTG, for which the sensor-assay potency score (higher = more potent) with FXN is -0.812.

Take TTGATTTCGACACCCAGCCCTT: the sensor-assay potency score (higher = more potent) in the assay with FUT7 is -1.26.

The sequence TTGCGCCAGAATTTCTCCGTAA had a sensor-assay potency score (higher = more potent) in the assay with FUT7 of -0.526.

With TTGCACACTTGGGAGCCCGTGT, in the assay with FZR1, the sensor-assay potency score (higher = more potent) is -0.748.

Take TCTTGGTGAACATGGAACCGTA: in the assay with GABBR1, the sensor-assay potency score (higher = more potent) is -1.08.

Turning to TAGTTTCTCCACAAATTCCTGG, the sensor-assay potency score (higher = more potent) with GABBR1 is -0.496.

In turn, TGAGGTTCCACATCCTAGCAGC yielded a sensor-assay potency score (higher = more potent) with GABBR1 of -0.132.

TTGAGATTCGGGGAGATCCTTC came in with a sensor-assay potency score (higher = more potent) in the assay with GABBR1 of -0.396.

Consider TTGTTGTTGGTCGATGACCCTG, for which the sensor-assay potency score (higher = more potent) with GABBR1 is -1.05.

TAGCCAATCTTCTTGTAGCTGC registered a sensor-assay potency score (higher = more potent) in the assay with GABBR1 of -0.0319.

In the case of TACTGTGGCAAACTCAATCAGA, the sensor-assay potency score (higher = more potent) with GABRA1 is -0.32.

TTATTCTGAAATTCCTTCCGAA registered a sensor-assay potency score (higher = more potent) with GAB3 of 0.459.

TTTCGATGTAGCTTTCTTCGTC: in the assay with GAB3, the sensor-assay potency score (higher = more potent) turned out to be 0.694.

As to TTCTCCTTCTCCAACAGCCGGG, the sensor-assay potency score (higher = more potent) with GABBR1 was -0.705.

In turn, TTTTCAAAGAGTTTCACGCGGG yielded a sensor-assay potency score (higher = more potent) with GABBR1 of -0.189.

In the case of TTTTGTGCTCTGGAGAGCCTGT, in the assay with GAB3, the sensor-assay potency score (higher = more potent) was -0.572.

Sequence TTGAGATCTCTATTCACTGGGG came in with a sensor-assay potency score (higher = more potent) with GAB3 of 0.467.

In the assay with GAB3, TTCCACACTGCACACTCGCTGA came in with a sensor-assay potency score (higher = more potent) of -0.565.

Consider TAGTCCGGCAGGATGTCCCTGC, for which, in the assay with GABBR1, the sensor-assay potency score (higher = more potent) is -0.16.

On to TGGATCACACTTGCTGTCGTGG, for which, in the assay with GABBR1, the sensor-assay potency score (higher = more potent) is -0.99.

With TTTCCTTGAATCGTTATGCTTT, the sensor-assay potency score (higher = more potent) with GAB3 was determined as 0.221.

In the assay with GABBR1, TTGTGAGTGTAGACTGAGGGTA gave a sensor-assay potency score (higher = more potent) of -0.0666.

For the sequence TTGTATAAGCATAACTTCCAAA, the sensor-assay potency score (higher = more potent) in the assay with GABRA1 is -0.726.

Sequence TTGGATAGCATGTTCTTCCCAG returned a sensor-assay potency score (higher = more potent) with GABBR1 of 0.0924.

Regarding TAAGACTTGGAGCAGATTCGGA, the sensor-assay potency score (higher = more potent) with GABBR1 was -0.862.

TAGGTCCATCTGTCTATCCCAA had a sensor-assay potency score (higher = more potent) with GABBR1 of -0.913.

TACAATGAGCAACTGCACCTTT displayed a sensor-assay potency score (higher = more potent) in the assay with GABRA1 of 0.167.

ATGGTAGCAATCTTCTTCCAGC registered a sensor-assay potency score (higher = more potent) in the assay with GABBR1 of -1.28.

TTGTCCAAGAAGGTCATACTGG registered a sensor-assay potency score (higher = more potent) with GABRA1 of -0.186.

The sequence TTCTGTGACAAGGAGAGGGTGT displayed a sensor-assay potency score (higher = more potent) with GABBR1 of 0.0904.

Consider TTAGACGTGATCCATCTTCTGC, for which, in the assay with GABRA1, the sensor-assay potency score (higher = more potent) was -0.591.

In the assay with GABRA1, TTAACAACATTCCAACAGCTAA showed a sensor-assay potency score (higher = more potent) of -1.39.

TCTGCTACAACCACTGAGCGTG gave a sensor-assay potency score (higher = more potent) with GABRA1 of -0.543.

For the sequence TAAACAACTTCTGCTCTTGTAT, in the assay with GABRA1, the sensor-assay potency score (higher = more potent) was -0.033.

Regarding TTAGTGAAATAGTTTACTGTGG, the sensor-assay potency score (higher = more potent) with GABRA1 was -0.522.

In the case of TATATCATTGGATAGCAGCTTT, the sensor-assay potency score (higher = more potent) with GABRA1 is -0.213.

Regarding TAGACAAATTGCACATGCCTAC, the sensor-assay potency score (higher = more potent) with GABBR1 is -0.546.

In turn, TTTATCTCTAAAACATCTGGGC yielded a sensor-assay potency score (higher = more potent) with GABRA1 of 0.106.

In the assay with GABBR1, TTCTCATCAACTATCCACTGGA had a sensor-assay potency score (higher = more potent) of 0.124.

For the sequence TAGTACATGAATGCAATGGAGA, in the assay with GABBR1, the sensor-assay potency score (higher = more potent) was -0.803.

TCCTTCTTTGTGAAGACCGTGT displayed a sensor-assay potency score (higher = more potent) with GABBR1 of -0.749.

Sequence TTGACCAGCTATCACATCTGGT displayed a sensor-assay potency score (higher = more potent) in the assay with GAB3 of -0.37.

Take TTCAGCATGACAATCTCAGTTG: the sensor-assay potency score (higher = more potent) in the assay with GABBR1 is -0.723.

For TTCTGCTTCTGCCAGCGCCAGA, the sensor-assay potency score (higher = more potent) with GALE is -1.44.

Sequence TAACTCTGTAATAATCCAGAGG had a sensor-assay potency score (higher = more potent) with GALE of -0.909.

In the case of TAGGTCGAGAGCAAGAACTCTC, the sensor-assay potency score (higher = more potent) with GCKR was -0.283.

TTTATTTTGAGAGATGTTGGAA gave a sensor-assay potency score (higher = more potent) with GATA4 of 0.35.

TTTATTAAAAGATTTACCCTAA displayed a sensor-assay potency score (higher = more potent) in the assay with GDF3 of 0.196.

On to TTCGCTGTAGAGTCTCTGGTAT, for which the sensor-assay potency score (higher = more potent) in the assay with GCKR was found to be 0.0176.

In the assay with GEMIN6, ATTCCGGTCACAGACATGCTGC came in with a sensor-assay potency score (higher = more potent) of -1.04.

Sequence TTTGTCTAGATCCTGGGTCAGT gave a sensor-assay potency score (higher = more potent) with GCKR of -0.835.

Regarding TTCTGTTGTGTTGTGTTTGTTT, in the assay with GATA4, the sensor-assay potency score (higher = more potent) was -0.142.

As for TTCTTGAAATTGGACTGCCTGG, the sensor-assay potency score (higher = more potent) with GDF3 is -1.06.

For TAAAACAGAATCTTGGTTCAAA, in the assay with GATA4, the sensor-assay potency score (higher = more potent) stood at 0.268.

For TTGCTGGAAGCACCGCTGGCGG, the sensor-assay potency score (higher = more potent) with GATA4 is -1.56.

In turn, TTCTTCTCCAGACTGGTGCTGA yielded a sensor-assay potency score (higher = more potent) in the assay with GCKR of -0.0469.

Regarding TTTGGTGCTTAGCTCACGCTGG, the sensor-assay potency score (higher = more potent) with GCKR was -0.0787.

As for TTAGCAGTCGTCTTCTTTCCAG, the sensor-assay potency score (higher = more potent) in the assay with GATA4 is -0.572.

For AATAAGATCCTGAACACGCGAC, in the assay with GEMIN6, the sensor-assay potency score (higher = more potent) is -0.339.

In turn, TTTACGTAGCATAAGTCTCGGG gave a sensor-assay potency score (higher = more potent) with GDF3 of -0.227.

For TAATGTCGTAGAATGACATTGT, the sensor-assay potency score (higher = more potent) with GDF3 worked out at 0.288.

Regarding TAGCTCACGCTGGAACTTCTGG, in the assay with GCKR, the sensor-assay potency score (higher = more potent) is -0.719.

In turn, TGAAGTGAACAGCACCTTGTGG displayed a sensor-assay potency score (higher = more potent) in the assay with GDF3 of -0.321.

In turn, ATCTGCTTTGTCTAGATCCTGG yielded a sensor-assay potency score (higher = more potent) with GCKR of -0.482.

On to ATTGTCATTATTGTCCTGGTAG, for which the sensor-assay potency score (higher = more potent) in the assay with GDF3 was determined as 0.032.

TTTACCCTAAGAACACTCCTTC: the sensor-assay potency score (higher = more potent) with GDF3 was 0.541.

In the assay with GDF3, ATCCTTAGCTACATCCAGCAGG yielded a sensor-assay potency score (higher = more potent) of -0.935.

As for TTACGTAGCATAAGTCTCGGGA, the sensor-assay potency score (higher = more potent) in the assay with GDF3 stood at 0.238.

For TATCATCTGACAGTGGCTGGGG, the sensor-assay potency score (higher = more potent) in the assay with GCKR came out at 0.728.

In the case of TATACTCATTCTTCTCACTGGC, in the assay with GEMIN6, the sensor-assay potency score (higher = more potent) worked out at 0.16.

TTCTTTGACCAGTATCTCCAGG came in with a sensor-assay potency score (higher = more potent) with GDF3 of -0.0651.

As for GAAGTCGTCAAACATATCGAGA, the sensor-assay potency score (higher = more potent) in the assay with GATA4 was -1.84.

As to TAGCAGTCGAACAATGTTCTCA, in the assay with GCKR, the sensor-assay potency score (higher = more potent) is -0.15.

In the assay with GEMIN6, TAAAATATAGTCTTTTTCTATC registered a sensor-assay potency score (higher = more potent) of -1.26.

The sequence TTCCTTCTCATGTGCAACCTGG showed a sensor-assay potency score (higher = more potent) with GCKR of -0.464.

The sequence TAACAGGAAGCTGAAAGCCAAA yielded a sensor-assay potency score (higher = more potent) in the assay with GDF3 of -1.72.

For the sequence TGTCGGAATGTTGAACTCCAGT, the sensor-assay potency score (higher = more potent) with GCKR was -1.08.

For the sequence TAGAATGACATTGTCATTATTG, the sensor-assay potency score (higher = more potent) with GDF3 was -1.56.
